Bioassay records (PubChem)
LASV entry inh: Lassa virus entry inhibition; Potency, µM (highest dose often 49.2 µM), inactives show at the top dose activity change, negative = inhibition, usual class: inhibitors; 18,000 tested, 4.1% active; AID 720533; Lassa virus pseudotyped entry inhibition, cell-based qHTS
Marburg entry: blocks Marburg virus binding or cell entry; Marburg virus pseudotype entry/binding inhibition, cell-based; Potency, µM (highest dose often 49.2 µM), for inactives: top-dose activity change, negative = inhibition, usual class: inhibitors; 18,000 tested, 6.5% active; AID 720532
Active calls of the source: *; ? = inconclusive; [ ] = another dose, or the depositor's remark. Only some compounds are listed: those with a hit (about 8.6% of all), similar ones and a draw of the others. Calls follow the shape of the full dose curve; tested in HEK293 cells. % is scaled to controls: 0 for no effect and ±100 for the full control effect; potency is read from the fitted curve at half-maximal effect.

SMILES	LASV entry inh	Marburg entry
c1ccc(-c2[nH]ncc2-c2ccnc(-c3ccc(OCCN4CCOCC4)cc3)c2)nc1	-14%	-19%
CCCCC/C=C\C/C=C\C/C=C\CCCCC(=O)NCCc1ccc(O)c(O)c1	11%	16%
c1ccc2c(c1)Sc1ccccc1N2C[C@@H]1CN2CCC1CC2	3%	12%
CC#C[C@H](C)[C@@H](OCOC)[C@H](C[C@H](C)Cc1cc(Br)cc(OCc2ccccc2)c1OC)OC	-3%[8.59 µM]	-10%[8.59 µM]
CCCCN1CCC[C@H]1CNC(=O)c1cc(C#N)c2ccccc2c1OC	?	10µM*
Cc1ccc(O)c2ncccc12	12%	33%
C[CH2][Hg][S]c1ccccc1C(=O)O	1.1µM*	?
C[C@@H]1C[C@@H]([C@@H](C)CC2CC(=O)NC(=O)C2)C(=O)[C@@H](C)C1	4.5µM*	5µM*
